The target in this test is U3 small nucleolar RNA-associated protein 4 (UniProt Q06679). Put plainly: cross-link between two proteins.
U3 small nucleolar RNA-associated protein 4, sequence (Q06679 whole entry): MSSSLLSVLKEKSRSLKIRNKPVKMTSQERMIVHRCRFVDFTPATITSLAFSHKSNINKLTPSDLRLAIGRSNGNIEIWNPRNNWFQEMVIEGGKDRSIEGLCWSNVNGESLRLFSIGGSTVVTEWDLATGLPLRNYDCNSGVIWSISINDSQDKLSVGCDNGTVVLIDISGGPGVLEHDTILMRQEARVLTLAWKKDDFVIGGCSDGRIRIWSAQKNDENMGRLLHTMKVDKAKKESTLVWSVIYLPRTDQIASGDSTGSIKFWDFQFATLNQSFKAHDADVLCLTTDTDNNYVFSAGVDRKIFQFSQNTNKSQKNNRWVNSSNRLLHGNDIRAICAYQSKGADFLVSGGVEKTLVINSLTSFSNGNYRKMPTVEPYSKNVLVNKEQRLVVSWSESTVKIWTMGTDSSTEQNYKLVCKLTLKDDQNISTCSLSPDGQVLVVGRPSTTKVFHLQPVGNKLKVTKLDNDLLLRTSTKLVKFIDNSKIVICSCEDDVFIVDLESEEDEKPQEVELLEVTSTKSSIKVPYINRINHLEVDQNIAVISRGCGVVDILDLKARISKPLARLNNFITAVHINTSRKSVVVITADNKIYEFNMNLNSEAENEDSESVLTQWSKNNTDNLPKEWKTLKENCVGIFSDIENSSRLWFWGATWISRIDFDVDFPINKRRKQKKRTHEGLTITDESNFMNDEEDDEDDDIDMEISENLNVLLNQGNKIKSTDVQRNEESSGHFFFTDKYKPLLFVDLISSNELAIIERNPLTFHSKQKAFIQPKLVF

As to “U3 small nucleolar RNA-associated protein 8, P53276”, the “listed as a hit” value was “yes”.
